# From PubChem BioAssay (Tox21)
# Results filed as inconclusive are left out. A call without a number means that no potency is given here. Activity calls are given as the source filed them. Unless noted, the call rests on the fitted dose curve; in most records, active means well fitted curve in the direction sought with a large enough effect in the repeat runs; inconclusive means weak or mixed curves; inactive means no such curve, though single readings can be large; an effect the other way counts as inactive or inconclusive.
# Assays:
# [1] = qHTS assay to identify aromatase inhibitors - cell viability counter screen (AID 743084);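 further: cells stimulated with testosterone during compound exposure; nearly all actives have a fitted effect of over 55% in size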
# [2] = target: Aryl hydrocarbon receptor (Homo sapiens) (UniProt P35869); experiment: qHTS assay to identify small molecule that activate the aryl hydrocarbon receptor (AhR) signaling pathway (AID 743085); further: nearly all actives have a fitted effect of over 15% in size; further: potency means the concentration at half of the fitted maximal effect;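 on activation: HG2L7.5c1 human HepG2 liver cells with stably integrated DRE-driven firefly reporter; series mostly up to about 70 µM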
# Outline: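 Luminescence (ONE-Glo) from a dioxin-responsive-element luciferase reporter in HG2L7.5c1 HepG2 cells after 24 hr compound exposure at 37C; viability measured by CellTiter-Fluor fluorescence beforehand.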
# [3] = target: Peroxisome proliferator-activated receptor gamma (Homo sapiens) (UniProt P37231); experiment: qHTS assay to identify small molecule agonists of the peroxisome proliferator-activated receptor gamma (PPARg) signaling pathway (AID 743094; active means well fitted activation curve with a large enough effect in the signal ratio in the repeat runs, not every such curve was filed as active; the % refers to the signal ratio)
# Outline: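 GeneBLAzer PPARg UAS-bla HEK293H cells were plated, rested 5 h, then exposed to compounds for 17 h at 37C. Beta-lactamase activity was read by LiveBLAzer B/G FRET substrate fluorescence after 1 h at room temperature.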
# [4] = qHTS assay to identify small molecule antagonists of the peroxisome proliferator-activated receptor gamma (PPARg) signaling pathway - cell viability counter screen (AID 743194); further: nearly all actives have a fitted effect of over 55% in size
# Outline: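 Viability was measured as CellTiter-Glo luminescence in GeneBLAzer PPARg UAS-bla HEK293H cells. These cells had been exposed 17 h at 37 C to compounds together with rosiglitazone at 50 nM final, with the beta-lactamase readout taken in the same wells.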
# [5] = qHTS assay for small molecule activators of the heat shock response signaling pathway - cell viability counter screen (AID 743209); further: nearly all actives have a fitted effect of over 50% in size
# Outline: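 HSE-bla HeLa cells plated overnight, then exposed to Tox21 compounds (23 nL in DMSO) for 5 h at 37 C. After the bla reporter read, CellTiter-Glo was added in the same wells and luminescence read after 30 min at room temperature.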
# [6] = qHTS assay for small molecule activators of the heat shock response signaling pathway (AID 743210; active means well fitted activation curve with a large enough effect in the signal ratio in the repeat runs, with a control signal flat, not every such curve was filed as active; the % refers to the signal ratio;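 further: HeLa cells with beta-lactamase reporter driven by heat shock elements; series mostly up to about 63 µM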)
# Outline: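 In HSE-bla HeLa cells, 5 h compound incubation (37 C) precedes addition of LiveBLAzer B/G substrate; after 2.5 h at room temperature, fluorescence intensity indicates reporter induction.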
# [7] = qHTS assay to identify small molecule agonists of the peroxisome proliferator-activated receptor delta (PPARd) signaling pathway - cell viability counter screen (AID 743211); further: nearly all actives have a fitted effect of over 55% in size
# Outline: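 Viability was measured as CellTiter-Glo luminescence (30 min, room temperature) in the same wells as the beta-lactamase readout. GeneBLAzer PPARd UAS-bla HEK293H cells received compound after 5 h plating and were incubated 17 h at 37 C.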
# [8] = target: Peroxisome proliferator-activated receptor delta (Homo sapiens) (UniProt Q03181); experiment: qHTS assay to identify small molecule agonists of the peroxisome proliferator-activated receptor delta (PPARd) signaling pathway (AID 743212; calls by dose curve)
# Outline: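 HEK293H UAS-bla reporter cells, human PPARd system; compounds delivered in DMSO after 5 h plating, then at 37 C. Beta-lactamase FRET read, 2 h RT substrate step.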
# [9] = qHTS assay to identify small molecule antagonists of the peroxisome proliferator-activated receptor delta (PPARd) signaling pathway - cell viability counter screen (AID 743213); further: nearly all actives have a fitted effect of over 50% in size
# Outline: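 Viability counter-screen, qHTS format: PPARd-bla HEK293H, L165041 300 nM final, 17 h compound exposure at 37 C, CellTiter-Glo luminescence after 30 min RT.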
# [10] = target: Peroxisome proliferator-activated receptor delta (Homo sapiens) (UniProt Q03181); experiment: qHTS assay to identify small molecule antagonists of the peroxisome proliferator-activated receptor delta (PPARd) signaling pathway (AID 743215; active means well fitted inhibition curve with a large enough effect in the signal ratio in the repeat runs, not every such curve was filed as active; the % refers to the signal ratio;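 further: cells stimulated with agonist L165041 at 300 nM final during compound exposure; series mostly up to about 62 µM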)
# Outline: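 PPARd-bla HEK293H cells (UAS-bla reporter) preincubated 5 h, then given compound plus 300 nM final L165041 agonist for 17 h at 37 C. Beta-lactamase activity read by LiveBLAzer B/G FRET substrate fluorescence after 2 h at room temperature.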
# [11] = target: Bile acid receptor (Homo sapiens) (UniProt Q96RI1); experiment: qHTS assay to identify small molecule antagonists of the farnesoid-X-receptor (FXR) signaling pathway (AID 743217; active means well fitted inhibition curve with a large enough effect in the signal ratio in the repeat runs, not every such curve was filed as active; the % refers to the signal ratio)
# Outline: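 FXR-UAS-bla HEK 293T cells (beta-lactamase reporter) given compound plus chenodeoxycholic acid (50 uM final), 16 h at 37C. LiveBLAzer B/G FRET substrate added for 2 h at room temperature; fluorescence read.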
# [12] = target: Bile acid receptor (Homo sapiens) (UniProt Q96RI1); experiment: qHTS assay to identify small molecule agonists of the farnesoid-X-receptor (FXR) signaling pathway (AID 743220; active means well fitted activation curve with a large enough effect in the signal ratio in the repeat runs, not every such curve was filed as active; the % refers to the signal ratio)
# Outline: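 Beta-lactamase reporter under UAS control in GeneBLAzer FXR HEK 293T cells (5000/well) measured with LiveBLAzer FRET substrate after 2 h at room temperature. Compound exposure lasted 16 h at 37C.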
# [13] = qHTS assay to identify small molecule antagonists of the farnesoid-X-receptor (FXR) signaling pathway - cell viability counter screen (AID 743221; active means well fitted cell-killing curve with a large enough effect in the repeat runs, not every such curve was filed as active; further: nearly all actives have a fitted effect of over 50% in size)
# Outline: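 Cytotoxicity counter screen run in the FXR-bla reporter wells: HEK 293T cells exposed to compound with 50 uM (final) chenodeoxycholic acid for 16 h, 37 C, then viability measured by CellTiter-Glo luminescence after 30 min, room temperature.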
# [14] = qHTS assay to identify small molecule that activate the aryl hydrocarbon receptor (AhR) signaling pathway - cell viability counter screen (AID 743086);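 further: HepG2 liver cells carrying the AhR DRE luciferase reporter; series mostly up to about 70 µM; nearly all actives have a fitted effect of over 45% in size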
# Outline: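 Cytotoxicity counter screen: CellTiter-Fluor signal (30 min, 37 C) in 4000 HepG2 cells/well carrying the DRE-luciferase reporter, following 24 h compound exposure at 37 C.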
# [15] = target: Peroxisome proliferator-activated receptor gamma (Homo sapiens) (UniProt P37231); experiment: qHTS assay to identify small molecule antagonists of the peroxisome proliferator-activated receptor gamma (PPARg) signaling pathway (AID 743191; calls by dose curve; further: series mostly up to about 63 µM; nearly all actives have a fitted effect of over 30% in size)
# Outline: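 Beta-lactamase reporter under UAS control in HEK293H PPARg-bla cells; compound treatment 17 h at 37C. Read-out: fluorescence intensity after 1 h room-temperature incubation with LiveBLAzer B/G FRET substrate.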
# [16] = qHTS assay for small molecule agonists of the antioxidant response element (ARE) signaling pathway (AID 743202; active means well fitted activation curve with a large enough effect in the signal ratio in the repeat runs, not every such curve was filed as active; the % refers to the signal ratio; further: potency means the concentration at half of the fitted maximal effect)
# Outline: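 An ARE-responsive beta-lactamase gene stably integrated in HepG2 cells serves as reporter. After 5 h plating and 16 h compound incubation at 37 C, fluorescence of the B/G FRET substrate was measured.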
# [17] = qHTS assay for small molecule agonists of the antioxidant response element (ARE) signaling pathway - cell viability counter screen (AID 743203; calls by dose curve; further: nearly all actives have a fitted effect of over 55% in size)
# Outline: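 ARE-bla HepG2 cells were plated, rested 5 h at 37C/5% CO2, then exposed to compounds in DMSO for 16 h. Viability was read as CellTiter-Glo luminescence after 30 min at room temperature, in the same wells as the ARE screen.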
# [18] = qHTS assay to identify small molecule agonists of the farnesoid-X-receptor (FXR) signaling pathway - cell viability counter screen (AID 743218); further: nearly all actives have a fitted effect of over 45% in size
# Outline: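 FXR-UAS-bla HEK 293T cells exposed to compounds for 16 h at 37C. Cytotoxicity read in the same wells by CellTiter-Glo luminescence after 30 min at room temperature, following the beta-lactamase FRET read.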
# [19] = target: Vitamin D3 receptor (Homo sapiens) (UniProt P11473); experiment: qHTS assay to identify small molecule agonists of the vitamin D receptor (VDR) signaling pathway (AID 743222; calls by dose curve)
# Outline: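 VDR-bla cells plated 4 h at 37 C, then exposed to compounds for 16 h at 37 C. Beta-lactamase reporter activity measured by fluorescence after 2 h room-temperature loading with LiveBLAzer B/G FRET substrate.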
# [20] = target: Vitamin D3 receptor (Homo sapiens) (UniProt P11473); experiment: qHTS assay to identify small molecule antagonists of the vitamin D receptor (VDR) signaling pathway (AID 743223; active means well fitted inhibition curve with a large enough effect in the signal ratio in the repeat runs, not every such curve was filed as active; the % refers to the signal ratio)
# Outline: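 Antagonist mode: compound added to VDR-bla cells alongside agonist 1alpha,25-dihydroxyvitamin D3 (3 nM final), incubation 16 h at 37C. Read-out is LiveBLAzer FRET fluorescence, 2 h at room temperature.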
# Chain of Bile acid receptor (Homo sapiens) (Q96RI1 whole entry, looked up): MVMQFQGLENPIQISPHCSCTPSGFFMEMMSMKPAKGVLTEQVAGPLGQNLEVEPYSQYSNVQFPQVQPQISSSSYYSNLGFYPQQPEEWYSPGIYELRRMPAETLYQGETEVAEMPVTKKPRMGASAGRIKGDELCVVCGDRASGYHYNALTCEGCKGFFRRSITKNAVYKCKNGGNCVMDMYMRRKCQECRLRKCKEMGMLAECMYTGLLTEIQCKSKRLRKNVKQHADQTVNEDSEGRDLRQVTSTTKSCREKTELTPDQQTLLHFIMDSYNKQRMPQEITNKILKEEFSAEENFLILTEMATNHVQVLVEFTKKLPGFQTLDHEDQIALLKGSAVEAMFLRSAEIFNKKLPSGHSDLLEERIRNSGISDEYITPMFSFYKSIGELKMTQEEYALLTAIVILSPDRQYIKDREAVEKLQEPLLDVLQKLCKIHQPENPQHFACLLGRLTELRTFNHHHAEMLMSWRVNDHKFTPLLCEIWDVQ
# Chain of Vitamin D3 receptor (Homo sapiens) (P11473 whole entry, looked up): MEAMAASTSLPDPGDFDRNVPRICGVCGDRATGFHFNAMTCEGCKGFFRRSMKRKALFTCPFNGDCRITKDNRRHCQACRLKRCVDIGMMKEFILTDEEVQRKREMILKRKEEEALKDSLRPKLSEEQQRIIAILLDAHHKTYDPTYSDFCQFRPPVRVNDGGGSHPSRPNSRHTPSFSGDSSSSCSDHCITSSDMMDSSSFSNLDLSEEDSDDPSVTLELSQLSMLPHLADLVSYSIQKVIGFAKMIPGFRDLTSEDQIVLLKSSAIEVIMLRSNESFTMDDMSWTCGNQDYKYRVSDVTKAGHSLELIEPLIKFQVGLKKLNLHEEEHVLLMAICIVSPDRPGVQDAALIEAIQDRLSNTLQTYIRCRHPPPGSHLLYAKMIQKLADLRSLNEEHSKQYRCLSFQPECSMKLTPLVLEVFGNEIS
# Chain of Peroxisome proliferator-activated receptor gamma (Homo sapiens) (P37231 whole entry, looked up): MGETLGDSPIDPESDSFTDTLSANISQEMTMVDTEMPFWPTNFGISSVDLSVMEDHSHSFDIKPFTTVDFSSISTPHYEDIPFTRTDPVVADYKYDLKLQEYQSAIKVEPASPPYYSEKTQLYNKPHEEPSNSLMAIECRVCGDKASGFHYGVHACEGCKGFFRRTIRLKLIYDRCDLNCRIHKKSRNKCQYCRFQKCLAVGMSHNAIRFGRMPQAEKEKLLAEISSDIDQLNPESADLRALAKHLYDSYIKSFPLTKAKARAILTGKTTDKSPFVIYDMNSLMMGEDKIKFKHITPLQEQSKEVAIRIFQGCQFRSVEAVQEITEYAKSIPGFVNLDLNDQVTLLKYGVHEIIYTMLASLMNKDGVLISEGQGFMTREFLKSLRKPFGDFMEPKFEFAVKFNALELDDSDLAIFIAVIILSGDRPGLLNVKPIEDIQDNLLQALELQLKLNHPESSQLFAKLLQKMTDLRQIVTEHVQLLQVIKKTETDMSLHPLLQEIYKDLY
# Chain of Peroxisome proliferator-activated receptor delta (Homo sapiens) (Q03181 whole entry, looked up): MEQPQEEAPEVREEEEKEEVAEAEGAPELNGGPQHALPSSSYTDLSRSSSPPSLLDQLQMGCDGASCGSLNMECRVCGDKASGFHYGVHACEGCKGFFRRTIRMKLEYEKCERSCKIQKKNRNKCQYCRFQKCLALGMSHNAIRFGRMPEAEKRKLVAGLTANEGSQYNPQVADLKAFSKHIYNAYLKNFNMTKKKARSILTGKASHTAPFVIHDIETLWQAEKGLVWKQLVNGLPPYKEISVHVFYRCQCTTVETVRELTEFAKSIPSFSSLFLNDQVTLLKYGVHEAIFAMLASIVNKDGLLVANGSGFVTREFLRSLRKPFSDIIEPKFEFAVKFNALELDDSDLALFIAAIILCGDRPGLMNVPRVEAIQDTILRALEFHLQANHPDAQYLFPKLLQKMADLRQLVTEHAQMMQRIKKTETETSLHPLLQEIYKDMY
# Chain of Aryl hydrocarbon receptor (Homo sapiens) (P35869 whole entry, looked up): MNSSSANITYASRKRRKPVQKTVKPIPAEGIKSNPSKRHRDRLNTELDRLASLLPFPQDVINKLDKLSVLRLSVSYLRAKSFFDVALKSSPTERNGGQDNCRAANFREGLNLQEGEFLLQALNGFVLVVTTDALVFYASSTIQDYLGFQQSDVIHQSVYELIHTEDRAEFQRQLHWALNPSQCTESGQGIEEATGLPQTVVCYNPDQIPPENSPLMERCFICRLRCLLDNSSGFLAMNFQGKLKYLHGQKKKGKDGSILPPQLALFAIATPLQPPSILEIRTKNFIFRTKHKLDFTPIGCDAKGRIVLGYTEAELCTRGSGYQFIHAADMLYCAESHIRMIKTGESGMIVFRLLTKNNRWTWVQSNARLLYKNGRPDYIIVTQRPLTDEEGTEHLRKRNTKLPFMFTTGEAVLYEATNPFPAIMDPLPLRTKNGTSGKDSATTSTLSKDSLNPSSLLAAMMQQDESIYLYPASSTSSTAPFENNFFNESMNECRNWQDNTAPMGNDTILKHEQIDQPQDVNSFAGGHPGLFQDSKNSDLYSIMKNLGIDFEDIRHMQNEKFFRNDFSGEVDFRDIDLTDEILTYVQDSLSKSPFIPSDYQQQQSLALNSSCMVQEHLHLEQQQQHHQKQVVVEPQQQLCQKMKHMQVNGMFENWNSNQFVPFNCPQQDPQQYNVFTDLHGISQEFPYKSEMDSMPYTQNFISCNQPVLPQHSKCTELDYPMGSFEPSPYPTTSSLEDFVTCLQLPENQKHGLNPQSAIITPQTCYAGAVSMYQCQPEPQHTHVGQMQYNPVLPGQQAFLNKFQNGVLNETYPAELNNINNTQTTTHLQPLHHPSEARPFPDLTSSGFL
SMILES,Potency [1],Potency [2],Potency [3],Potency [4],Potency [5],outcome [6],Potency [7],outcome [8],Potency [9],outcome [10],outcome [11],outcome [12],Potency [13],Potency [14],Potency [15],Potency [16],Potency [17],Potency [18],outcome [19],Potency [20]
CC[C@H](C)[C@@H](C(=O)O)n1sc2ccccc2c1=O,inactive,inactive,inactive,inactive,inactive,inactive,inactive,inactive,inactive,inactive,inactive,inactive,inactive,,,,,,,
Cc1cccc(C(C)(C)C)c1O,inactive,,inactive,inactive,inactive,inactive,inactive,,inactive,,,,inactive,inactive,inactive,inactive,inactive,inactive,inactive,inactive
Cc1c(Cn2ccnc2)c2ccccc2n1CCC(=O)O,inactive,,inactive,inactive,inactive,inactive,inactive,inactive,,,,,inactive,inactive,inactive,,,inactive,inactive,
O=C1[C@H](CC[C@H](O)c2ccc(F)cc2)[C@@H](c2ccc(O)cc2)N1c1ccc(F)cc1,inactive,,inactive,inactive,,inactive,inactive,,inactive,inactive,,,inactive,inactive,,,,inactive,inactive,inactive
CCN(CC)CCOC(=O)C1(c2ccccc2)CCCC1,inactive,,inactive,inactive,inactive,inactive,inactive,inactive,inactive,inactive,inactive,inactive,inactive,inactive,inactive,inactive,inactive,inactive,,
CCCc1ccccc1,inactive,,,inactive,,inactive,inactive,inactive,inactive,,,,inactive,inactive,inactive,,inactive,inactive,inactive,inactive
CCOc1ccc(NC(=O)CC(C)=O)cc1,inactive,,,inactive,inactive,inactive,inactive,inactive,inactive,,,,inactive,inactive,,inactive,inactive,inactive,inactive,
O=C(O)[C@@H]1[C@H]2C[C@H]3c4[nH]c5ccccc5c4CCN3C[C@@H]2CC[C@@H]1O,inactive,7.17 µM (active),inactive,inactive,inactive,,inactive,inactive,inactive,inactive,inactive,inactive,inactive,,,inactive,,inactive,inactive,
CC1=CC(=O)/C(=C(/C)O)C(=O)O1,inactive,,inactive,inactive,inactive,inactive,inactive,inactive,inactive,,inactive,inactive,inactive,inactive,,inactive,inactive,inactive,inactive,
CCOc1ccc2[nH]cc(C(=O)NCc3ccccc3)c(=O)c2n1,inactive,,inactive,inactive,inactive,inactive,inactive,inactive,inactive,inactive,inactive,inactive,inactive,inactive,inactive,15.4 µM (active),inactive,,inactive,
N#CCCNCCC#N,inactive,,inactive,inactive,inactive,inactive,inactive,inactive,inactive,,,,inactive,inactive,inactive,inactive,inactive,inactive,inactive,
NC(=S)N/N=C/c1cccnc1,inactive,inactive,inactive,,inactive,inactive,,inactive,inactive,inactive,,,inactive,,,inactive,inactive,inactive,inactive,inactive
CCCOc1ccc2nc(NC(=O)OC)[nH]c2c1,inactive,,inactive,inactive,inactive,inactive,inactive,inactive,,,,,inactive,inactive,inactive,,inactive,inactive,inactive,
CCCCCCCCN(C)C,inactive,,inactive,,inactive,,inactive,,inactive,,,,inactive,inactive,inactive,inactive,inactive,inactive,,
O=C(c1ccccc1)c1ccc2n1CCC2C(=O)O (configuration not stated),inactive,inactive,,inactive,inactive,inactive,,,,,,,inactive,,inactive,inactive,inactive,inactive,,
CCC(=O)OC(C)(C)C1CC=C(C)CC1 (configuration not stated),inactive,,inactive,inactive,inactive,inactive,inactive,inactive,,inactive,inactive,inactive,inactive,inactive,inactive,,,,,
CC(C)=CCCC(C)CC=O (configuration not stated),inactive,inactive,inactive,inactive,,,inactive,,inactive,,inactive,inactive,inactive,,,inactive,inactive,inactive,inactive,
